{
  "source": "PubChem BioAssay (EPA / NIEHS)",
  "note": "Calls of active or inactive are those of the source. The calls were made as follows: active = hit-call score of the fitted dose curve at least 0.9, where 1 is the maximum; inactive = score below 0.9.",
  "data": [
    {"assay": "ATG_GLI_CIS: Attagene CIS-FACTORIAL HepG2 Assay for human Zinc Finger Protein GLI1 (AID 2282945)", "conditions": "HepG2, Attagene cis-factorial reporter mRNA, GLI element; actives raise or lower the signal", "description": "ATG_CIS is a cell-based, multiplexed-readout assay that uses HepG2, a human liver cell line, with measurements taken at 24 hours after chemical dosing in a 24-well plate.ATG_GLI_CIS is one of 52 assay component(s) measured or calculated from the ATG_CIS assay. It is designed to make measurements of mRNA induction, a form of inducible reporter, as detected with fluorescence intensity signals by Reverse transcription polymerase chain reaction (RT-PCR) and Capillary electrophoresis technology.Data from the assay component ATG_GLI_CIS was analyzed into 1 assay endpoint. This assay endpoint, ATG_GLI_CIS, was analyzed with bidirectional fitting relative to DMSO as the negative control and baseline of activity. Using a type of inducible reporter, measures of mRNA for gain or loss-of-signal activity can be used to understand the reporter gene at the transcription factor-level as they relate to the gene GLI1. Furthermore, this assay endpoint can be referred to as a primary readout, because this assay has produced multiple assay endpoints where this one serves a reporter gene function. To generalize the intended target to other relatable targets, this assay endpoint is annotated to the dna binding intended target family, where the subfamily is zinc finger.\nHuman liver HepG2 cells are transiently transfected with multiple reporter transcription units (MRTUs) in 6-well plates using FuGene 6 reagent (Roche; 3 ml FuGene/1 mg DNA). The MRTU constructs are regulated by a cis-regulating element (promoter). […] A major difference between the CIS and TRANS system is that in CIS activities of endogenous TFs are measured, whereas the TRANS assay evaluates changes in activities of exogenous, chimeric NR-Gal4 proteins. […] At the end of 24 hour incubation, total RNA was isolated using TriZol reagent (Invitrogen). The isolated RNA is then reverse-transcribed using oligo(dT) primer and Mo-MLV reverse transcriptase (Invitrogen) with DNAse I (Ambion) treatment for 30 min. The one-tenth of the produced cDNA was amplified by PCR using Taq DNA polymerase (Invitrogen) and two reporter sequence-specific primers. The PCR products were fluorescently labeled by primer extension with 6-arboxyfluorescein (6-FAM) 5'-labeled reporter sequence-specific primer (2 min at 95 C, 20 s at 68 C and 10 min at 72 C) and these products were digested with 5U of HpaI (New England Biolabs) for 2h at 37 C. The fragments were purified using Qiaquick PCR columns (Qiagen), analyzed on an ABI 3130xL genetic analyzer (Applied Biosystems) with peak positions identified by using a set of X-rhodamine (ROX)-labeled MapMarker1000 molecular weight standards (BioVentures). The raw capillary electrophoresis data was processed using Attagraph software (Attagene).", "values": [
      {"smiles": "CCCCC/C=C\\C/C=C\\CCCCCCCC(=O)OC", "AC50": "162 µM (active)"},
      {"smiles": "NC(=O)N=NC(N)=O", "outcome": "inactive"},
      {"smiles": "CC(C)(C)C(=O)C=Cc1ccc(Cl)cc1", "AC50": "59.1 µM (active)"},
      {"smiles": "CC/C=C\\CCOC(=O)CCCCC", "outcome": "inactive"},
      {"smiles": "CCC(C)C=O", "note": "(stereo not given)", "outcome": "inactive"},
      {"smiles": "Oc1ccc(Cl)cc1Cc1cc(Cl)ccc1O", "outcome": "inactive"},
      {"smiles": "Cc1cccc(OCCOc2cccc(C)c2)c1", "outcome": "inactive"},
      {"smiles": "CC(C)C(=O)C(C)C", "outcome": "inactive"},
      {"smiles": "CC1=CC[C@H](C(C)C)C=C1", "outcome": "inactive"},
      {"smiles": "Nc1nc2ccccc2[nH]1", "outcome": "inactive"},
      {"smiles": "CCOC(=O)N1CCC(=C2c3ccc(Cl)cc3CCc3cccnc32)CC1", "outcome": "inactive"},
      {"smiles": "CCCCCC/C=C/C=O", "outcome": "inactive"},
      {"smiles": "CCOC(=O)c1ccc(N(C)C)cc1", "outcome": "inactive"},
      {"smiles": "CC(C)c1ccc2cc(C(C)C)ccc2c1", "outcome": "inactive"},
      {"smiles": "O=C(O)CCCC[C@@H]1SC[C@@H]2NC(=O)N[C@@H]21", "outcome": "inactive"},
      {"smiles": "O=c1n(CCO)c(=O)n(CCO)c(=O)n1CCO", "outcome": "inactive"},
      {"smiles": "O=C(C(Cl)Cl)N1CCOC12CCCCC2", "outcome": "inactive"},
      {"smiles": "CC(=O)OCC(C)OC(C)=O", "note": "(stereo not given)", "outcome": "inactive"},
      {"smiles": "CCC(Cc1ccccc1)(C(=O)c1ccc(N2CCOCC2)cc1)N(C)C", "note": "(stereo not given)", "outcome": "inactive"},
      {"smiles": "COCCCOCCCOC", "outcome": "inactive"},
      {"smiles": "O=S(=O)(O)CC(O)CCl", "note": "(stereo not given)", "outcome": "inactive"},
      {"smiles": "CC1OC1C1CCC2(C)OC2C1", "note": "(stereo not given)", "outcome": "inactive"},
      {"smiles": "CC(=O)NS(=O)(=O)c1ccc(N)cc1", "outcome": "inactive"},
      {"smiles": "O=C1CCCN1CCO", "outcome": "inactive"},
      {"smiles": "CC(C)c1ccc(C=O)cc1", "outcome": "inactive"},
      {"smiles": "Cc1cnc(NC(=O)C2=C(O)c3ccccc3S(=O)(=O)N2C)s1", "outcome": "inactive"},
      {"smiles": "CC(=O)OC(C)C", "outcome": "inactive"},
      {"smiles": "CCCCCCCCCCCCCOP(=O)(O)O", "outcome": "inactive"},
      {"smiles": "CC(=O)[C@H]1[C@H](C#N)C[C@H]2[C@@H]3CC=C4C[C@@H](O)CC[C@]4(C)[C@H]3CC[C@@]21C", "outcome": "inactive"},
      {"smiles": "CCOC(=O)[C@H](C)O", "outcome": "inactive"},
      {"smiles": "Cc1ccc(OC(=O)CC(C)C)cc1", "outcome": "inactive"},
      {"smiles": "CCCOC(=O)CCCCC(=O)OCCC", "outcome": "inactive"},
      {"smiles": "O=C(c1ccc(O)cc1)c1ccc(O)cc1O", "outcome": "inactive"},
      {"smiles": "CC(C)=CCCC(C)C=O", "note": "(stereo not given)", "outcome": "inactive"},
      {"smiles": "ON(Cc1ccccc1)Cc1ccccc1", "outcome": "inactive"},
      {"smiles": "Cn1c(=O)[nH]c2ncn(C)c2c1=O", "outcome": "inactive"},
      {"smiles": "CCC(CO)CO", "outcome": "inactive"},
      {"smiles": "CC=CCO", "outcome": "inactive"},
      {"smiles": "Cc1cccc(C(=O)O)c1", "outcome": "inactive"},
      {"smiles": "C(=CC=Nc1ccccc1)C=CNc1ccccc1", "outcome": "inactive"}
    ]}
  ]
}
